For four compounds, Percent Effect results are on record in ChEMBL document CHEMBL3988442, “University of Dundee, Small-Polar-MMV Screening Library” (2021).

The structures appear in SMILES notation. For some of these results: Measured potencies and affinities stand elsewhere.

Holding throughout (parameters): scale not given: direction of the effect not stated beside the values
Assay [1] concerns the target Protein translocase subunit SecA (Escherichia coli (strain K12)) (UniProt P10408). Nature of the assay: Assay to Identify E. coli SecA ATPase Inhibitors. Conditions: 30 µM. Format: functional.
Assay [2] has as its target T1, Ubiquitin-activating enzyme e1, putative (Leishmania donovani (strain BPK282A1)) (UniProt E9BSI1).
T1 sequence (whole entry): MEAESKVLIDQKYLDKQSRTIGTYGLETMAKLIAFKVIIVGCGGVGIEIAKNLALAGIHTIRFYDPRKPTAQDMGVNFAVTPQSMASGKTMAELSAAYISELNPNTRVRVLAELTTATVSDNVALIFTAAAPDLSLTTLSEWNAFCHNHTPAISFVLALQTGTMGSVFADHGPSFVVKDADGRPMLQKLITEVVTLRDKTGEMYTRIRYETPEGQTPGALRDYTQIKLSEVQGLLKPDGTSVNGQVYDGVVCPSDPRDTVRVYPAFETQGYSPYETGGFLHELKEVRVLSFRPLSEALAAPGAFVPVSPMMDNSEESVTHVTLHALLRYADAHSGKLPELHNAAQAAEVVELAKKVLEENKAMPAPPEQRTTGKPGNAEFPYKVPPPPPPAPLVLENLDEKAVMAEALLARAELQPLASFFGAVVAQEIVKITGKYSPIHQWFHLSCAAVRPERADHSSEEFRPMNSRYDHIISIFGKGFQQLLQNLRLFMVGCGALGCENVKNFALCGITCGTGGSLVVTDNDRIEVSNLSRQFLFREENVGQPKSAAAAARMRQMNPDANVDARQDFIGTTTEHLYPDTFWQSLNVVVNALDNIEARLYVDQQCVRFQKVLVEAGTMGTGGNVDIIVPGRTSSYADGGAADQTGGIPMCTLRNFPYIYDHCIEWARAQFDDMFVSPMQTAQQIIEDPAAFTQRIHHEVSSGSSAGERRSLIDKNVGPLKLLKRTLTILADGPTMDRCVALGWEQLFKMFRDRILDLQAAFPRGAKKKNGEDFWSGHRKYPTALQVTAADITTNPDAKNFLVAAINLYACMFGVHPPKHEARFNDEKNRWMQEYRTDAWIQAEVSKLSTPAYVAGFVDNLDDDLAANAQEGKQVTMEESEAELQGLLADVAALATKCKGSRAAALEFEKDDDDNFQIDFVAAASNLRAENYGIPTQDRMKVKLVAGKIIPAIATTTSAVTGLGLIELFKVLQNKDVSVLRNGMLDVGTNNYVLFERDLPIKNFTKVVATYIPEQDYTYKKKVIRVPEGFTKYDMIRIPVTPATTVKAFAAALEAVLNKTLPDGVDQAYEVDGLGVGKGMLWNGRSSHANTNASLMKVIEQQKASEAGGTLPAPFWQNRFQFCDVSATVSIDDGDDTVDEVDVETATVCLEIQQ
The assay can be described thus: Leishmania donovani Ubiquitin Activating Enzyme (LdE1). Type of assay: functional. Conditions: 30 µM.

In assay [3] the target is T2, Aspartate--tRNA(Asp/Asn) ligase (Mycobacterium tuberculosis (strain ATCC 25618 / H37Rv)) (UniProt P9WFW3). Also: in the data most compounds retested in dose-response had high values.
T2 sequence (whole entry): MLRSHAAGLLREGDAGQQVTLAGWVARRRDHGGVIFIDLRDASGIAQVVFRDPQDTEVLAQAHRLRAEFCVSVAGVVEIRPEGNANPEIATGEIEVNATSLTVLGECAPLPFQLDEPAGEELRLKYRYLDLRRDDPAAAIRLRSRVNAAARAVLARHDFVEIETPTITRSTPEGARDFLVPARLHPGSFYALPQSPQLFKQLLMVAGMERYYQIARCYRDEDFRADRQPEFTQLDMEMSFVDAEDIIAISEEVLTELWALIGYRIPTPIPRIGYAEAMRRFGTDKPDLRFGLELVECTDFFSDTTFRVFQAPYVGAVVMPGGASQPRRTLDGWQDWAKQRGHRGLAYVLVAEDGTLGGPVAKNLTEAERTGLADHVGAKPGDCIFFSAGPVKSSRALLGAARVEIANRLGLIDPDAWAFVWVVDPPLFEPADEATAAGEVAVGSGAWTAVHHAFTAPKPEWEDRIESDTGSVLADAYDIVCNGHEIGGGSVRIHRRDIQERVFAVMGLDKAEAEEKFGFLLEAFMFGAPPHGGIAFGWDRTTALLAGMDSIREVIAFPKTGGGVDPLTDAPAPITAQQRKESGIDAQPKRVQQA
Nature of the assay: Assay for Asp RNA synthetase-1 from Mycobacterium tuberculosis. Format: functional. Particulars: 30 µM.

In assay [4] the target is AMP-activated protein kinase, AMPK (Homo sapiens) (UniProt P54646+O43741+P54619+Q9UGJ0+Q9Y478+Q13131+Q9UGI9). The assay can be described thus: AMP-dependent Kinase enzyme assay. An in vitro enzyme assay that detects ADP turnover that is directly proportional to AMPK activity. This uses naive AMPK that is activated during the assay with MK-8722. Format: functional. Conditions: 30 µM.

Assay [5] deals with Sialic acid-binding Ig-like lectin 9 (Homo sapiens) (UniProt Q9Y336). The assay can be described thus: Hs-Siglec9 ALPHAscreen SOP 20170721. Particulars: 10 µM.
Chain of Sialic acid-binding Ig-like lectin 9 (Homo sapiens) (Q9Y336 whole entry): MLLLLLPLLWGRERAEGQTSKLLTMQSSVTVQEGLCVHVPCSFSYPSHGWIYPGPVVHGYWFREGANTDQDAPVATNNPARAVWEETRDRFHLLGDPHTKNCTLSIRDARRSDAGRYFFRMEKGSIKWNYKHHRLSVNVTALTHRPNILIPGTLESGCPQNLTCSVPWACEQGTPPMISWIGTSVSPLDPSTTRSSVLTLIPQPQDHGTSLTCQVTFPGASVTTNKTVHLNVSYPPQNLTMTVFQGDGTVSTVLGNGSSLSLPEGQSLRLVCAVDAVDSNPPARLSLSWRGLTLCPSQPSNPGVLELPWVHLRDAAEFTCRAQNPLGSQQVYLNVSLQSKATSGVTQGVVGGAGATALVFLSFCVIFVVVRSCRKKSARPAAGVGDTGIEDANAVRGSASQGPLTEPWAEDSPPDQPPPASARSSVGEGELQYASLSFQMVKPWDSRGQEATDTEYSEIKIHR
For assay [6], the system named is Trypanosoma cruzi. The assay can be described thus: Trypanosoma cruzi phosphomannomutase and mannose-1-phosphate guanylyltransferase assay. Type of assay: functional. Conditions: 10 µM.
The target of assay [7] is T3, Arginase-2, mitochondrial (Homo sapiens) (UniProt P78540).
T3 sequence (whole entry): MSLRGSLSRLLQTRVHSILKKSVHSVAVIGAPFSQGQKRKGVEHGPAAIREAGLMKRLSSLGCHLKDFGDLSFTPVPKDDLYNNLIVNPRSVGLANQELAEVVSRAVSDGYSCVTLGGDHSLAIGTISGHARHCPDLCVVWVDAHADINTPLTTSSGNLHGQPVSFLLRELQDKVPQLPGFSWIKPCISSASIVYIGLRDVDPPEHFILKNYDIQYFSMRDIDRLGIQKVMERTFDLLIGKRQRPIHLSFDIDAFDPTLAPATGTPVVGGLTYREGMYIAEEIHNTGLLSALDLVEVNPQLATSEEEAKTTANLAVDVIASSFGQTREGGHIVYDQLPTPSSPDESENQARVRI
Nature of the assay: in vitro enzyme assay to detect the production of urea directly proportional to the activity of Arginase II. Also: in the data most compounds retested in dose-response had high values. Type of assay: functional. Particulars: 33.3 µM.

In assay [8] the target is T4, Proteasome subunit beta (Trypanosoma cruzi) (UniProt O96673).
T4 sequence (whole entry): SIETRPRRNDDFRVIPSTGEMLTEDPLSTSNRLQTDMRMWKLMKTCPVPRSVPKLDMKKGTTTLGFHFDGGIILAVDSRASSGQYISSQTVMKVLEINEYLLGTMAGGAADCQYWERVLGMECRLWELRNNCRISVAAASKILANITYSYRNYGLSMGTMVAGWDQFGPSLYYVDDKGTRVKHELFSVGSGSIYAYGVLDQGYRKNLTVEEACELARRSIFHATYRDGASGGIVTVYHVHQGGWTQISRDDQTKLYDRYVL
Nature of the assay: Trypanosoma cruzi proteasome chymotrypsin-like activity (TcProtChymo) assay. Also: in the data most compounds retested in dose-response had high values. Type of assay: functional. Particulars: 9.37 µM.

The species named for assay [9] is Homo sapiens. The assay can be described thus: To identify inhibition of the IFN signalling (Jak-Stat) pathway via expression of an eGFP reporter gene under the control of an IFN-stimulated response element (ISRE) containing MxA promoter. Type of assay: functional. Particulars: 30 µM. For orientation: In a reporter assay the amount or activity of a reporter protein is the signal.

Assay [10] deals with Shiga toxin 2 (Escherichia coli O157:H7) (UniProt P09385+P09386). The assay can be described thus: E. coli 0.157:H7 Shiga Toxin SOP - stx2 screening assay. Conditions: 30 µM. Type of assay: functional.
Assay [11] deals with T5, Tyrosyl-tRNA synthetase, putative (Trypanosoma cruzi (strain CL Brener)) (UniProt Q4DSP6).
T5 sequence (whole entry): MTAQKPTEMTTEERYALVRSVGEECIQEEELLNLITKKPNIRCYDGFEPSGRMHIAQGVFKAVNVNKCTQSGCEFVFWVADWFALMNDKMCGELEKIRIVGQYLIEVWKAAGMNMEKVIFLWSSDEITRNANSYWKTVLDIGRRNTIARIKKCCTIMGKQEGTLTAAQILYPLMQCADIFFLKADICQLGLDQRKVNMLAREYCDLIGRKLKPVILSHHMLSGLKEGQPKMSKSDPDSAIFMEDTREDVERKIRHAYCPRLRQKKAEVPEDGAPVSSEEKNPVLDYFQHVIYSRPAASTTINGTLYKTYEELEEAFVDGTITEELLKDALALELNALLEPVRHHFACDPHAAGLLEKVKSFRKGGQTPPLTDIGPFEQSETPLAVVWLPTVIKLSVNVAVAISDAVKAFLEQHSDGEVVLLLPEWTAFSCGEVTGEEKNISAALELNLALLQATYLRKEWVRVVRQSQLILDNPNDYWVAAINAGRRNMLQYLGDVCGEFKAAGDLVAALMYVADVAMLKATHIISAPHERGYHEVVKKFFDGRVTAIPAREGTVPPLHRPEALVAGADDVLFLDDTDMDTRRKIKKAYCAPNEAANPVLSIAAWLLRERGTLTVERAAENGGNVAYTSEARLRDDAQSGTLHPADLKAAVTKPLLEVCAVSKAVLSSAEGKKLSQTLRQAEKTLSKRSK
The assay can be described thus: Trypanosoma cruzi tyrosyl tRNA synthetase (TcYRS) _High Tyrosine SOP. Also: in the data most compounds retested in dose-response had high values. Format: functional. Conditions: 30 µM.

Assay [12] has as its target T5, Tyrosyl-tRNA synthetase, putative (Trypanosoma cruzi (strain CL Brener)). Nature of the assay: Trypanosoma cruzi tyrosyl tRNA synthetase (TcYRS) SOP. Type of assay: functional. Conditions: 30 µM.
Assay [13] has as its target Chromo domain-containing protein 1 (Saccharomyces cerevisiae (strain ATCC 204508 / S288c) (Baker's yeast)) (UniProt P32657). The assay can be described thus: ScCHD-1 Enzyme Inhibition Assay. Also: in the data most compounds retested in dose-response had high values. Format: functional. Conditions: 30 µM.

Chain of Chromo domain-containing protein 1 (Saccharomyces cerevisiae (strain ATCC 204508 / S288c) (Baker's yeast)) (P32657 whole entry, the tested form may be a part): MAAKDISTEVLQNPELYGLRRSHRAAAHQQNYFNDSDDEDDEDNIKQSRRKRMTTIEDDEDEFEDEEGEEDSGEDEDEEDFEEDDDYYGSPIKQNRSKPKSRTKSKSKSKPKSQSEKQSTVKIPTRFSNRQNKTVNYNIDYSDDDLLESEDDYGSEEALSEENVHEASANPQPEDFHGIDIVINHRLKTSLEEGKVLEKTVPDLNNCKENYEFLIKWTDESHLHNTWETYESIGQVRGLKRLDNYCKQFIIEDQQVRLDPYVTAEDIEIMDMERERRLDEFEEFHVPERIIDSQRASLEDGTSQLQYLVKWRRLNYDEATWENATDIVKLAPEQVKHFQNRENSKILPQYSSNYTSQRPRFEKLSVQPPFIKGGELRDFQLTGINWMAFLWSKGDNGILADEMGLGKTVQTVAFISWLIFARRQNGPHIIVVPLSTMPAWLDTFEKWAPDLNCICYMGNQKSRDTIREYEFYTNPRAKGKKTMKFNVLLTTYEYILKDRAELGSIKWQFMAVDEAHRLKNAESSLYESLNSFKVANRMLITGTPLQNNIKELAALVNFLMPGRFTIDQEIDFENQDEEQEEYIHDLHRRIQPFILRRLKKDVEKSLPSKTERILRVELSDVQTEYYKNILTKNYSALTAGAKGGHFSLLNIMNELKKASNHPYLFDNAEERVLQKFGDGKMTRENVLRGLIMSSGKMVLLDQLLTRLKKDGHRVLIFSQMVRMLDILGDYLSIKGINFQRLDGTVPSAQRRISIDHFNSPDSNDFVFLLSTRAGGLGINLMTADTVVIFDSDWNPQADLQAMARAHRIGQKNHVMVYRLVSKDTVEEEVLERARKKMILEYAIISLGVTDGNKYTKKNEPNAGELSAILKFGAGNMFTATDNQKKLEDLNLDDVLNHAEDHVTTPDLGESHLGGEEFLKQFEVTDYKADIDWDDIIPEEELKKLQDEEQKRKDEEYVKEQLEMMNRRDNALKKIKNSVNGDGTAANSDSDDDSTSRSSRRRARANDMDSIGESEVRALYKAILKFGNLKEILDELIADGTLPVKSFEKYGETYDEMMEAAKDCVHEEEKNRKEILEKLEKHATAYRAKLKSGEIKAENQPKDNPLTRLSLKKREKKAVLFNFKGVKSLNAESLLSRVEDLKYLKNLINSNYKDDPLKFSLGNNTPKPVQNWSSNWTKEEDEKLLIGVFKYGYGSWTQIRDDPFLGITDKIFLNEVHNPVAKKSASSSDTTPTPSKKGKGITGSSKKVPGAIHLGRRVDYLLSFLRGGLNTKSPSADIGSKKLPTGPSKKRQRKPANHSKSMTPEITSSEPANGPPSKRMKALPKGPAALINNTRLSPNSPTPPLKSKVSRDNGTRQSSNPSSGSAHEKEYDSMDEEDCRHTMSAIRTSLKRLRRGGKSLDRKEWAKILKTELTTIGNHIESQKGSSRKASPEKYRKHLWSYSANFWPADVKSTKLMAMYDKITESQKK
Chain of Protein translocase subunit SecA (Escherichia coli (strain K12)) (P10408 whole entry): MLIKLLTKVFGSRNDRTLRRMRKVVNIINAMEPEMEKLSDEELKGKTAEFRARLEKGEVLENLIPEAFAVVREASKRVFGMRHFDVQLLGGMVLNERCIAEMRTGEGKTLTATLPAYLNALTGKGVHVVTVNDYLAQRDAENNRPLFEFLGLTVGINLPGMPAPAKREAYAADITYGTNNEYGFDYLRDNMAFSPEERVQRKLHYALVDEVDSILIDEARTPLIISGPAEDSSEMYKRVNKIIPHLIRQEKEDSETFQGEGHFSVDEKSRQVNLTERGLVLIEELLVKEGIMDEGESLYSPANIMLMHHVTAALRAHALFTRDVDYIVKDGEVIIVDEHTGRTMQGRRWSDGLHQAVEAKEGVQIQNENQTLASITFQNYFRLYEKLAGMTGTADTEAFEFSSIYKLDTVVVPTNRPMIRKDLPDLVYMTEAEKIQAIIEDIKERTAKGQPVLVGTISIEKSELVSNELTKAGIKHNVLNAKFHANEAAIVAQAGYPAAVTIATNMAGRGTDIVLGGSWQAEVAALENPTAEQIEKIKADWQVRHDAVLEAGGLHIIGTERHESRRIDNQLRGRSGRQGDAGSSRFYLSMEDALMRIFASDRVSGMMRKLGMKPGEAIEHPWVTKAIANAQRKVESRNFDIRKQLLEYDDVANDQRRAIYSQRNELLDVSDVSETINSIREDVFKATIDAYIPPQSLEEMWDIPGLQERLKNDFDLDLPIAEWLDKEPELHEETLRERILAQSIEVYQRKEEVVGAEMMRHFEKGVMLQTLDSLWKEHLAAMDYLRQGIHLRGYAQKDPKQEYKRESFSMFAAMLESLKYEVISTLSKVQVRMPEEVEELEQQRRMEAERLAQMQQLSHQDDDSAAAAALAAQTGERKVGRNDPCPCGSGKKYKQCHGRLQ

`c1cc(CO[C@@H]2CC[C@H]3[C@H]2OCCN3Cc2ccoc2)ccn1`: the Percent Effect in assay [1] was -1.76%; in [2], 13.5%; in [3], 9.49%; in assay [4], 9.36%; in assay [5], -7.31%; in assay [6], -1.66%. The Percent Effect was determined as 2.23% in assay [7]; 27.1% in [8]; 33.2% in assay [9]; 1.68% in assay [10]; 1.08% in assay [11]; 10.3% in [12]. In addition, in assay [13], the Percent Effect is 1.36%.

In the case of `CC(C)NC(=O)[C@H]1C[C@@H]2[C@@H](C1)OCCN2Cc1cccnc1`, the Percent Effect in assay [1] was 1.37%; in [2], -5.33%; in [3], 3.61%; in assay [4] it was 10.3%; in [5], 6.39%; in assay [6], -4.25%. Besides, the Percent Effect is -52.9% in assay [7]; 1.54% in assay [8]; 7.17% in [9]; -9.38% in [10]; 3.12% in assay [11]; 2.5% in assay [12]. Moreover, the Percent Effect in assay [13] was -0.286%.

For the compound `CC(C)N1CCc2c(CN(C)Cc3ccco3)cncc2C1`, the Percent Effect in assay [1] was -2.76%; in assay [2], 0%; in assay [3], -1.51%; in assay [4] it was 0.165%; in assay [5], 16.7%; in assay [6], -3.86%. The Percent Effect in [7] was -22.8%; in assay [8], 0.171%; in assay [9], -0.596%; in assay [10] it was -0.895%; in assay [11], 4.17%; in assay [12], -7.5%. Moreover, in assay [13], the Percent Effect is -4.61%.

With `CCOCC(O)CN1CCN(C(=O)Cc2ccccc2Cl)CC1` (configuration not stated), the Percent Effect in assay [1] is -5.33%; in [2], 0%; in assay [3], -2.7%; in assay [4], 8.88%; in assay [5] it was -1.32%; in [6], -8.08%. Moreover, the Percent Effect in assay [7] was 4.21%; in [8] it was 9.36%; in assay [9], 14%; in assay [10], 19.1%; in assay [11], 0.49%; in [12], -2.44%. Further, the Percent Effect in [13] is -1.37%.
